High-throughput results as filed in PubChem BioAssay.
GPR151 ag: activators of human GPR151. AID 1508602. hit rate 1% among 650,000. PathHunter beta-arrestin GPR151 cells, luminescence. activation, % at 11.2 µM; in the data active means activation above about 4.9%
TEAD-YAP inh: TEAD-YAP interaction inhibition. inhibition, % at 9.12 µM. HEK-TIYL cells, TEAD-Gal4/YAP UAS-luciferase luminescence. hit rate 1.4% among 640,000. AID 1259422; in the data active means inhibition above about 32%
FBW7 activator: human FBW7 E3 ligase activation, primary screen. Q969H0. AlphaScreen FBW7–phospho-cyclin E peptide binding, activator screen. normalized activity (activation), % at 26.1 µM. hit rate 0.13% among 650,000; in the data active means normalized activity above about 1.9%;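 further: purified mutant Fbw7 with reduced substrate affinity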
Target sequence (Q969H0 whole entry, looked up): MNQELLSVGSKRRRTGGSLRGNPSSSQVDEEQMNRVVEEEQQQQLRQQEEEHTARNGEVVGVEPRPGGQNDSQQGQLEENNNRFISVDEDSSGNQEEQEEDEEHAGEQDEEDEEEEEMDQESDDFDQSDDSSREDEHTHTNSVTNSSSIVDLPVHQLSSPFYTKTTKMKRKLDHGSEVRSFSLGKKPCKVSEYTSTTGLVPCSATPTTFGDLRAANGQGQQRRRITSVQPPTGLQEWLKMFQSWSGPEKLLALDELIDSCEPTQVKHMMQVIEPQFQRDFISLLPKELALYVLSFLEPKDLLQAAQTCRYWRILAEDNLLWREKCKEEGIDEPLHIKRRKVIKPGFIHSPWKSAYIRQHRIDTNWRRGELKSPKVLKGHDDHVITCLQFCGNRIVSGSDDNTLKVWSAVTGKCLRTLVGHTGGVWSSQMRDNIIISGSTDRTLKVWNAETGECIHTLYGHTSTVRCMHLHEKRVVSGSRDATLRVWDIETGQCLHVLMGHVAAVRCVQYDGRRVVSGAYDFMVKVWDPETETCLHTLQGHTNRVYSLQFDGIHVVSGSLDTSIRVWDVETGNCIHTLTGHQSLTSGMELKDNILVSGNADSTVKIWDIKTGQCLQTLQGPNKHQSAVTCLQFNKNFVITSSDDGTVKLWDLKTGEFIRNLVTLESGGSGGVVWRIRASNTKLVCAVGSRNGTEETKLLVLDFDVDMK
MITF primary: blocks human microphthalmia-associated transcription factor | O75030 | AlphaScreen MITF homodimerization, bead proximity signal | inhibition, % at 2.6 µM | hit rate 0.91% among 650,000 | AID 1259374; in the data active means inhibition above about 50%
MITF confirm: confirmation of human MITF inhibitors; shares compounds with MITF primary; AlphaScreen MITF homodimerization, biotin/His-MITF beads; inhibition, % at 2.6 µM; hit rate 16% among 4,700; AID 1259372;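 active means inhibition above a cutoff derived from the DMSO control wells, cut at about 28% in these data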;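 further: inhibitors lower the bead chemiluminescence by keeping MITF from dimerizing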
AS interf DR: optically interferes with AlphaScreen signal in dose response; shares compounds with MITF primary; AlphaScreen optical interference counterscreen, cell-free; IC50, µM; hit rate 6% among 480; AID 1259373; call rule not given here
AlphaScreen intf2: AlphaScreen optical interference, counter-screen; shares compounds with MITF primary; LysRS AlphaScreen counterscreen, signal interference, triplicate; inhibition, % at 2.6 µM; hit rate 7.6% among 4,700; AID 1259376;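 active means inhibition above a cutoff derived from the DMSO control wells, cut at about 30% in these data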
Numbers stand for hits; - = inactive; . = no result shown. Rows were chosen to be rich in hits. Some 3.5% of all compounds tested hit in one or more screens of this group.

SMILES	GPR151 ag	TEAD-YAP inh	FBW7 activator	MITF primary	MITF confirm	AlphaScreen intf2	others
Cc1ccccc1CN1CCN(C(=O)c2cccs2)CC1	-	-	-	-	.	.
O=C(NNc1ccc(C(F)(F)F)cc1[N+](=O)[O-])c1ccccc1	-	-	-	-	.	.
O=C(CN1CCN(CC(=O)c2ccco2)CC1)Nc1ccccc1F	-	-	-	66	-	-
O=C(O)Cc1sc(NCc2ccccc2)nc1-c1ccccc1	-	-	-	-	.	.
COc1ccc(-c2cccc3cnc(Nc4ccc(-n5cnc(C)n5)cc4)nc23)cn1	-	-	-	-	.	.
COCc1ccc(O)c2ncccc12	-	91	-	91	109	101
CC(C)(C)c1ccc(S(=O)(=O)N/N=C/c2ccccc2[N+](=O)[O-])cc1	-	-	-	-	.	.
O=S(=O)(c1ccc2ccccc2c1)N1CCN(C2CCN(Cc3ccccc3)CC2)CC1	-	-	-	52	-	-
S=c1[nH]nc(-c2ccncc2)n1/N=C/C=C/c1ccco1	-	-	-	70	80	-	AS interf DR=-
Cc1ccc(N2C(=O)c3ccc([N+](=O)[O-])cc3C2=O)cc1Cl	-	-	-	-	.	.
Cc1ccc(NC(=O)C2(S(=O)(=O)c3ccc(Cl)cc3)CC2)cc1	-	-	-	-	.	.
C/C(CC(=O)Nc1cccc2c1CCCC2)=N\NC(=O)c1cc(Cl)ccc1O	-	-	-	-	.	.
CC12CCC(C(=O)N(NC(=O)CCc3ccccc3)C1=O)C2(C)C (stereo not drawn)	-	-	-	65	-	-
Cc1ccc(CSc2nc3ccccc3c(=O)n2CC2CCCO2)cc1 (stereo not drawn)	-	-	-	-	.	.
Cc1ccc(NC(=O)CN(C)CC(=O)Nc2ccccc2Oc2ccccc2)cc1	-	-	-	91	-	-
CC(=O)CCc1ccc(OCCCN2CCN(Cc3ccccc3)CC2)cc1	-	-	-	59	-	-
CN=C(Nc1ccccc1OC)SC1CC(=O)N(c2ccccc2F)C1=O (stereo not drawn)	-	-	-	-	.	.
CSc1nnc(C)c(=O)n1COC(=O)c1ccc(Cl)c([N+](=O)[O-])c1	-	-	-	-	.	.
COc1ccc(NC(=O)CN(C)C(C)C(=O)N2CCCCC2)cc1 (stereo not drawn)	-	-	-	65.7	-	-
CCc1cccc(C)c1NC(=O)c1cc(S(=O)(=O)N2CCc3ccccc3C2)ccc1F	-	-	-	-	.	.
CC(C(=O)Nc1ccc(C#N)cc1)N1CCN(S(=O)(=O)c2ccccc2F)CC1 (stereo not drawn)	-	-	-	84.7	-	-
Cc1ccc(C(=O)N/C(=C\c2ccco2)C(=O)NCCN2CCCCC2)cc1C	-	-	-	58	-	-
CCn1c2ccccc2c2cc(CN(C)CCc3ccccn3)ccc21	-	-	-	74	-	-
COc1ccc(N=Cc2cccc([N+](=O)[O-])c2)cc1	-	-	-	-	.	.
CC1Cc2ccccc2N1S(=O)(=O)c1nnc(NC(=O)c2ccccc2)s1 (stereo not drawn)	-	-	-	-	.	.
SMILES	GPR151 ag	TEAD-YAP inh	FBW7 activator	MITF primary	MITF confirm	AlphaScreen intf2	others
CCn1c(C)[n+](CC)c2ccc(Cl)cc21	-	-	-	57	-	-
Cc1ccc(Nc2nc(NCCN3CCOCC3)nc3nccnc23)cc1C	-	-	-	61	-	-
O=C(NCc1ccccc1)N1CCN2C(=O)[C@@H]3CCCN3C(=O)[C@H]2C1	-	-	-	77.5	74.3	-	AS interf DR=-
COc1ccc(C2C(C(=O)N3CCCC3)c3ccccc3C(=O)N2Cc2ccc(F)cc2)cc1 (stereo not drawn)	-	-	-	-	.	.
CC(=O)c1cccc(NC(=O)c2cnn3ccccc23)c1	-	-	-	-	.	.
COc1ccccc1C(=O)Nc1ccc2c(c1)C(=O)Nc1cc(C)ccc1O2	-	-	-	-	.	.
C[C@H]1NC(=O)[C@H]2CN(C(=O)NC3CCCCC3)CCN2C1=O	-	-	-	74.6	74.4	-	AS interf DR=-
CN(CCOc1ccccc1)CC(=O)Nc1ccc(C(F)(F)F)cc1	-	-	-	66	-	-
Cc1noc(C2CN(C(=O)c3ccc(-n4cccc4)cc3)C2)n1	-	-	-	55.4	52.5	-	AS interf DR=-
Cc1occc1C(=O)N/N=C/C1CC=CCC1 (stereo not drawn)	-	-	-	81	-	-
O=c1[nH]c(N2CCCCC2)nc2c1CCN(CC1CCC=CO1)C2 (stereo not drawn)	-	-	-	-	.	.
CC1=C(C(=O)OC2CCCCC2)C(c2ccc(OCc3ccccc3)cc2)NC(=O)N1 (stereo not drawn)	-	-	-	55	-	-
Fc1ccccc1CN1CCC(N2CCCCC2)CC1	-	-	-	-	.	.
c1ccc(CSc2ccc(-c3ccccn3)nn2)nc1	-	-	-	86.4	96.3	100.3
COc1ccccc1/C=C/CN1CCN(CCOCCO)CC1	-	-	-	53.6	-	-
COc1cccc(OC)c1OCC(O)CN1CC(C)OC(C)C1 (stereo not drawn)	-	-	-	-	.	.
O=S(=O)(Cc1ccccc1)N1CCN(C2CCN(Cc3ccccc3)CC2)CC1	-	-	-	65	-	-
O=[N+]([O-])c1ccc(S(=O)(=O)N2CCN(C3CCCC3)CC2)cc1	-	-	-	53	-	-
COc1ccc(CN2CCN(C3CCC(c4ccccc4)CC3)CC2)c(OC)c1OC (stereo not drawn)	-	-	-	53	-	-
CC1=NN(c2cccc(Cl)c2)C(=O)/C1=C/c1cc2c(cc1Cl)OCO2	-	-	-	-	.	.
Cc1ccc(-c2cc(=O)c3cc(Cl)ccc3o2)cc1	-	-	-	-	.	.
